High-throughput results: PubChem, several laboratories
TROY NFkB inh – blocks TROY-dependent signaling in reporter cells | inhibition, % at 10 µM | hit rate 0.98% among 360,000 | Q293 LMP1-TROYcd NF-kB luciferase reporter, 4 h;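 active means compounds whose plate-normalised and pattern-corrected inhibition of the luciferase reporter signal at the single screening dose is 50% or more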
LGR2 inh – inhibitors of bursicon-induced Drosophila LGR2 receptor cAMP signaling | HEK293 LGR2, CRE-luciferase, bursicon-stimulated, 4 h | inhibition, % at 9.99 µM | hit rate 0.35% among 380,000 | AID 720647;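 active means drop in luminescence signal, shown as inhibition above about 50% in the replicate tests, limit read from the data, passing the limit was not always enough; inconclusive means probably only some replicates passing the limit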;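 further: agonist challenge used bursicon conditioned medium at about half maximal strength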
TWEAK-Fn14 inh – blocks TWEAK-Fn14 interaction in a reporter cell assay; TWEAK-stimulated Fn14 reporter cells, luciferase luminescence, 8 h; inhibition, % at 10 µM; hit rate 2% among 360,000; in the data active means inhibition above about 50%
EWS-Fli inh – blocks EWS/Fli oncoprotein-driven transcription. inhibition, % at 12.6 µM. A673 NR0B1-luciferase reporter, viability-normalised. hit rate 0.67% among 350,000;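 active means mean inhibition of at least 50% after viability correction, with every replicate also passing that limit; inconclusive means mean reaches 50% but only one of two replicates passes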;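 further: firefly luciferase signal divided by Alamar Blue viability fluorescence both relative to DMSO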
LMP1 NFkB inh – inhibitors of Epstein-Barr LMP1-induced NF-kappaB reporter; LMP1-induced NF-kappaB luciferase reporter cells, luminescence; hit rate 0.69% among 350,000; inhibition, % at 12.5 µM; AID 504558; in the data active means inhibition above about 41%; inconclusive means no clear call, values can overlap the other calls;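 further: 0% = neutral control wells and 100% = reference inhibitor control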
PAX8 reporter – inhibitors of PAX8 transcriptional activity in RMG-I cells; RMG-I TPO-luciferase reporter, SteadyGlo, 24 h; inhibition, % at 12.6 µM; hit rate 1.2% among 360,000; AID 652154;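 active means mean replicate inhibition at least 60% with every replicate also reaching 60%; inconclusive means only one of the two criteria is met; inactive means mean below 60% and not all replicates reaching 60%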;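 further: luciferase light reporting Pax8 driven TPO promoter activity; plate controls were median of neutral control wells for no effect and mitoxantrone controls for full effect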
An asterisk follows results filed as active. This is a sample that favours compounds with a hit; in the whole collection about 3.2% have one here.

For OCCN(CCO)CC(O)COc1ccc(Br)cc1 (configuration not stated) the results were TROY NFkB inh 5, LGR2 inh 11, TWEAK-Fn14 inh 0, EWS-Fli inh 8, LMP1 NFkB inh 8 and PAX8 reporter -1.
For Fc1cccc(Cc2c(-c3ccco3)nc3ccc(Br)cn23)c1 the results were TROY NFkB inh 4, LGR2 inh -3, TWEAK-Fn14 inh 45, EWS-Fli inh 2 and PAX8 reporter 6.
`Cc1nc(-c2ccc(C(=O)Nc3cccc(F)c3)cc2)cs1` gave TROY NFkB inh 56*, LGR2 inh 60*, TWEAK-Fn14 inh 92*, EWS-Fli inh 31, LMP1 NFkB inh -3 and PAX8 reporter 19.
CC(C)Cn1c(-c2cccc(S(=O)(=O)N3CCOCC3)c2)n[nH]c1=S was read as TROY NFkB inh 1, LGR2 inh -12, TWEAK-Fn14 inh -7, EWS-Fli inh 0, LMP1 NFkB inh 71* and PAX8 reporter 0.
Screening O=C1OC2(CCCCC2)OC(=O)C1=CNc1nc2ccccc2s1 returned TROY NFkB inh -33, TWEAK-Fn14 inh 2 and LMP1 NFkB inh 4.
For Cc1c(CN(C)C)c2c(n1C)C(=O)c1ccc(Br)cc1-2 the results were TROY NFkB inh -8, TWEAK-Fn14 inh -29 and LMP1 NFkB inh 0.
`O=C(C[C@H]1C=C[C@H](NC(=O)CCN2CCCCC2)[C@H](CO)O1)Nc1ccc(-c2ccccc2)cc1` gave LGR2 inh 4, EWS-Fli inh -13 and PAX8 reporter -2.
For CN(/N=C/c1ccc(O)cc1O)c1nc(-c2ccccc2)cc(-c2ccccc2)n1 the results were TROY NFkB inh 19, LGR2 inh 3, TWEAK-Fn14 inh -1, EWS-Fli inh 16, LMP1 NFkB inh 1 and PAX8 reporter 158*.
Screening COc1cc(C(=O)NCCOc2ccccc2)cc(OC)c1OC returned TROY NFkB inh -24, LGR2 inh -1, TWEAK-Fn14 inh -13, EWS-Fli inh -7, LMP1 NFkB inh -2 and PAX8 reporter -42.
For C[C@H](CO)N1C[C@H](C)[C@H](CN(C)Cc2ccc(C(F)(F)F)cc2)OCCCC[C@H](C)Oc2ccc(NC(=O)c3ccncc3)cc2C1=O the results were LGR2 inh 7, EWS-Fli inh 19 and PAX8 reporter 55.
For COCC(=O)N1CC2(C1)[C@@H](c1ccc(-c3cccc(F)c3)cc1)[C@H](CO)N2C(=O)COC the results were LGR2 inh -7, EWS-Fli inh 3 and PAX8 reporter -3.
COCCn1c(C)cc(C(=O)CSc2nnc3ccccn23)c1C was read as TROY NFkB inh 26, LGR2 inh 62*, TWEAK-Fn14 inh -13, EWS-Fli inh 63*, LMP1 NFkB inh 50* and PAX8 reporter 32.
For CCC(=O)OCC(=O)N=c1sccn1Cc1ccccc1Cl the results were TROY NFkB inh -9, LGR2 inh -3, TWEAK-Fn14 inh -2, EWS-Fli inh 5, LMP1 NFkB inh 6 and PAX8 reporter 9.
`COc1ccc(-c2cc(NC=O)c3ncc(-c4cccc(OC)c4)n3c2)cc1` gave TROY NFkB inh -25, LGR2 inh -14, TWEAK-Fn14 inh -7, EWS-Fli inh 45 and PAX8 reporter 8.
`C[C@H](NC(=O)C[C@@H]1CC[C@@H]2[C@H](COC[C@H](O)CN2C(=O)Nc2cc(Cl)cc(Cl)c2)O1)c1ccccc1` gave LGR2 inh 20, EWS-Fli inh -5 and PAX8 reporter -12.
`CNC[C@H]1OCCCC[C@H](C)Oc2ccc(NC(=O)c3ccccc3)cc2C(=O)N([C@H](C)CO)C[C@H]1C` gave LGR2 inh -9, EWS-Fli inh 6 and PAX8 reporter -4.
`O=c1c(C=NCc2cccnc2)c(C(F)(F)F)[nH]n1-c1nc2ccccc2s1` gave TROY NFkB inh 48, LGR2 inh 58*, TWEAK-Fn14 inh 77*, EWS-Fli inh -23, LMP1 NFkB inh 15 and PAX8 reporter 14.
`O=[N+]([O-])c1c(Nc2cccc(O)c2)cc(Cl)c2nonc12` gave TROY NFkB inh 88*, LGR2 inh 8, TWEAK-Fn14 inh 64*, EWS-Fli inh 59*, LMP1 NFkB inh 56* and PAX8 reporter 112*.
`Nc1nc(CCl)nc(Nc2ccc3ccccc3c2)n1` gave TROY NFkB inh -27, LGR2 inh -100, TWEAK-Fn14 inh 16, EWS-Fli inh 53*, LMP1 NFkB inh -4 and PAX8 reporter 98*.
For C[C@@H]1CCCCO[C@H](CN(C)Cc2ccc(C(F)(F)F)cc2)[C@H](C)CN([C@@H](C)CO)C(=O)c2cc(NS(=O)(=O)c3cccs3)ccc2O1 the results were LGR2 inh 31, EWS-Fli inh 11 and PAX8 reporter 93*.
`COc1cccc(-c2ccc([C@H]3[C@@H](C#N)N(C(=O)Cc4ccccc4)[C@@H]3CO)cc2)c1` gave LGR2 inh -8, EWS-Fli inh -4 and PAX8 reporter -11.
`CN(C)Cc1c(O)ccc2cc(-c3nc4ccccc4n3C)c(=O)oc12` gave TROY NFkB inh 21, LGR2 inh 3, TWEAK-Fn14 inh 56*, EWS-Fli inh -69, LMP1 NFkB inh 1 and PAX8 reporter -61.
Cc1noc(C)c1S(=O)(=O)Nc1ccc2c(c1)C(=O)N([C@H](C)CO)C[C@@H](C)[C@@H](CN(C)S(=O)(=O)c1ccc(Cl)cc1)OCCCC[C@H](C)O2 was read as LGR2 inh -14, EWS-Fli inh -4 and PAX8 reporter 70*.
For COc1ccc([Si](C)(C)[C@@H]2[C@@H](CCO)O[C@]3(C(=O)N(Cc4ccc(NC(=O)[C@H](C)O)cc4)c4ccccc43)[C@H]2C)cc1 the results were EWS-Fli inh 23 and PAX8 reporter 101*.
Screening CCOC(=O)C(=NC(C)CC)NNc1cccc(C(F)(F)F)c1 (configuration not stated) returned TROY NFkB inh 0, LGR2 inh 2, TWEAK-Fn14 inh 58*, LMP1 NFkB inh 5 and PAX8 reporter -1.
Cc1[nH]c(=O)c(C(=O)/C=C/c2ccccc2F)c2c1CCCC2 was read as TROY NFkB inh 50*, LGR2 inh 86*, TWEAK-Fn14 inh 89*, EWS-Fli inh 36 and LMP1 NFkB inh 81*.
Screening CN(C)c1cccc(F)c1C(=O)NC(=O)Nc1ccc(Cl)cc1 returned TROY NFkB inh 2, LGR2 inh 1, TWEAK-Fn14 inh 26, EWS-Fli inh 53* and LMP1 NFkB inh 4.
For COc1ccccc1-c1cc(C(=O)N/N=C/c2sccc2C)c2ccccc2n1 the results were TROY NFkB inh 8, TWEAK-Fn14 inh -10 and LMP1 NFkB inh 7.
`Cc1ccc2[nH]c3c(N4CCN(Cc5ccc6c(c5)OCO6)CC4)ncnc3c2c1` gave PAX8 reporter 21.
